# Rows were chosen to be rich in hits. Some 3.8% of all compounds tested hit in one or more screens of this group.
# HEK293 cAMP ctrl = raises cAMP in parental HEK293 cells, TSHR agonist counter-screen. parental HEK293 CNG cAMP sensor, membrane potential fluorescence. Potency, µM (doses to about 57.1 µM), for the others: top-dose activation, actives largely listed as activators. 73,000 tested, 2.5% active; also: potency is read from the fitted curve at half-maximal effect; % of control where 0% means no effect; nearly all actives have a fitted effect of over 55% in size
#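 Parental HEK 293 cells stably expressing a cAMP-gated CNG channel were loaded with membrane potential dye containing 100 uM RO 20-1724 for 60 min. Compound added for 30 min; depolarization read as fluorescence intensity at 590 nm.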
# TSHR ag = activates the human thyroid stimulating hormone receptor; 73,000 tested, 0.48% active; HEK293-CNG-TSHR cells (CNG channel as cAMP sensor), membrane potential dye, cAMP; P16473; AID 926; Potency, µM (series often up to 57.1 µM), for the others: top-dose activation, actives largely listed as activators; active = well fitted activation curve with a large enough effect in the main read-out, with a control signal flat, not every such curve was filed as active; inconclusive = small, poorly fitted or top-dose-only effect, or a change in a side signal; inactive = no such curve, though single readings can be large or run the other way; % of control where 0% means no effect;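 also: the control signal comes from parental cells without the receptor; potency is read from the fitted curve at half-maximal effect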
# Target sequence (P16473 whole entry, looked up): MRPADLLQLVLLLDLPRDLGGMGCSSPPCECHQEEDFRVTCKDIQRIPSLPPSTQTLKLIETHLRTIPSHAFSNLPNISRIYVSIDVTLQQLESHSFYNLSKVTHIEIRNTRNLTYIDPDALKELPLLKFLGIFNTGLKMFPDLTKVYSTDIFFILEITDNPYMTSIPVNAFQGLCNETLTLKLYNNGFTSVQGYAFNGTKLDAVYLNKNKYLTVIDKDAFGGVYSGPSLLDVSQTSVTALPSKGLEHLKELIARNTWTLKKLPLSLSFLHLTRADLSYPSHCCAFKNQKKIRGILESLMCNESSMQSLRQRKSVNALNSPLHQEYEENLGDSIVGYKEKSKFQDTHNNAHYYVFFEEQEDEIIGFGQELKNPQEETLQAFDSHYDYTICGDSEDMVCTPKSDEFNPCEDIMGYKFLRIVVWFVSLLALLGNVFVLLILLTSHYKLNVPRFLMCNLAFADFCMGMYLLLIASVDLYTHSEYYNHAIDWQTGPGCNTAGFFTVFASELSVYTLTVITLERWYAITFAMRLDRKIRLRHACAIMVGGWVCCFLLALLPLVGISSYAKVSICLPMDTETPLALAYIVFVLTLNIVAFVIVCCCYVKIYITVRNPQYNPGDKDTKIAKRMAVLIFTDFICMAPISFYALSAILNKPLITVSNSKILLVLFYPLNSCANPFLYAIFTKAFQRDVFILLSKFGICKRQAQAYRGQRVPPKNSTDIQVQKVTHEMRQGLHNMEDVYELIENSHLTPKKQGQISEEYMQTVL
#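 HEK 293 cells stably expressing TSHR and a cAMP-gated CNG channel; parental CNG-only cells as counterscreen. Cells preloaded 60 min with membrane potential dye plus 100 uM RO 20-1724, then compound 30 min; fluorescence read at 590 nm.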
# ERK AVP inh = inhibitors of vasopressin-stimulated ERK signaling pathway; HEK293-V1b, vasopressin-stimulated pERK AlphaScreen; Potency, µM (titrated, usually from 57.5 µM), inactives show at the highest dose activity, negative = inhibition, most hits filed as inhibitors; 72,000 tested, 0.99% active; AID 995; also: potency is read from the fitted curve at half-maximal effect; % is scaled to controls: 0 for no effect and ±100 for the full control effect; nearly all actives have a fitted effect of over 55% in size
#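 HEK293 cells stably expressing V1b receptor, seeded overnight in 1% FBS, were treated with compounds for 30 min at 37C, then stimulated 5 min with 25 nM vasopressin; phospho-ERK read by AlphaScreen SureFire after lysis.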
# Epigenetic mod = epigenetic GFP locus derepression in mouse cells | mouse C127i GFP locus derepression, cytometry, 30 h | Potency, µM (titrated, usually from 46.1 µM), inactives show top-dose GFP derepression (activation) | 68,000 tested, 0.09% active; also: % of control where 0% means no effect
#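 Read-out is the number of GFP-positive cells, scored as fluorescent objects 20 to 120 um wide, reflecting derepression of a silenced CMV-GFP reporter in murine C127i cells after 30 h compound exposure at 37 C.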
# HBB splicing = alters splicing of the hemoglobin beta chain; HBB splicing reporter cell assay, activation; EGFP reporter with mutant IVS2-654 intron; response scale: normalised to 500 nM splice-correcting PNA; Potency, µM (titrated, usually from 46.1 µM), for inactives: at the top dose activation, hits mostly activators; 65,000 tested, 0.06% active; AID 925; also: potency is read from the fitted curve at half-maximal effect; 0% is about no effect
#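 HeLa cells stably expressing EGFP interrupted by mutant beta-globin intron 2 (IVS2-654), 500/well in 2% FCS. Treated with compound for 2 days at 37C. Splicing correction scored as total well GFP intensity (488 nm excitation, 500-520 nm emission); 500 nM antisense PNA served as control.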
# Ub-GFP proteasome = proteasome inhibitors stabilizing ubiquitin-GFP reporter. Ubiquitin-GFP reporter cells, proteasome inhibition, GFP fluorescence; response scale: untreated = 0%, 10 µM MG-132 = 100%. 67,000 tested, under 10 active. Potency, µM (highest dose often 45.9 µM), inactives show top-dose activation (GFP accumulation), actives largely listed as activators; active = well fitted activation curve with a large enough effect, not every such curve was filed as active; inconclusive = small, poorly fitted or top-dose-only effect, or another doubt; inactive = no such curve, though single readings can be large or run the other way; also: potency is read from the fitted curve at half-maximal effect
#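 U2OS Ub(G76V)-GFP reporter; O/N plating, 0.5% FBS; cpd 46 uM–2.9 nM, 4 h, 37 °C; GFP+ cell count, 488/515 nm; norm. to basal vs 10 uM MG-132; CRC fit.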
# * marks the source's active call; other numbers are inactive results; ? = inconclusive; . = no result given; [ ] = another dose, or the depositor's remark. Unless noted, calls follow the shape of the dose curve; as a rule, active = well fitted curve in the direction sought with a large enough effect; inconclusive = small, poorly fitted or top-dose-only effect, or another doubt; inactive = no such curve, though single readings can be large; an effect the other way counts as inactive or inconclusive.
SMILES,HEK293 cAMP ctrl,TSHR ag,ERK AVP inh,Epigenetic mod,HBB splicing,Ub-GFP proteasome
CCCc1cc(C(=O)Cc2ccc(C(=O)OCC)o2)c(O)cc1O,20µM*,?,9%,2%,0%,5%
CCCCn1c(NCc2ccccc2O)nc2ccccc21,14%,24%,25µM*,.,0%,0%
O=C(Nc1cccc(F)c1)N1CC[C@@]2(CCCN(C(=O)c3cnccn3)C2)C1,20%,5%,-2%,-2%[9.22 µM],1%,-5%
CCSc1nc2c(c(=O)n(C)c(=O)n2C)n1Cc1ccc(Cl)cc1,?,?,-15%,2%,0%,1%
COc1ccc(-c2nc(C#N)c(NCc3ccccc3Cl)o2)cc1OC,-4%,3%,-12%,0%,-3%[0.369 µM],-5%
O=c1oc2c3c4c(cc2cc1-c1nc2ccccc2[nH]1)CCCN4CCC3,-11%,-14%,-23%,1%,0.79µM*,13%
CCNC(=O)C1CC(=O)N(Cc2ccc3c(c2)OCO3)C(=Nc2ccc(OCC)cc2)S1 (stereo not given),8%,32µM*,5%,3%,2%[0.369 µM],6%
COc1ccc2nc3c(c(-c4ccccc4)c2c1)CCC3,25µM*,?,22%,.,-1%,.
COc1ccc(-c2nnc(SCC(=O)c3cc(C)n(Cc4cccs4)c3C)o2)cc1,?,?,?,3%,0%[57.5 µM],-2%
C#CCCCO/N=C1/C[C@@H](O)[C@@H](O)[C@@H]2[C@@H]3C(=O)N(Cc4ccccc4)C(=O)[C@H]3CC[C@H]12,-3%[11.4 µM],-6%[11.4 µM],-2%[11.5 µM],.,0%[9.22 µM],.
N#Cc1cccc(-c2cc(NCc3cccs3)ncn2)c1,6%,3%,13µM*,-4%[9.22 µM],0%,-2%
Cc1ccc2c(c1)CC[C@H]1CC(=O)CC[C@@]21C,.,.,-4%,.,.,.
CCOC(=O)c1cnc(SCC(=O)c2ccccc2)nc1N,29%,20%,-1%,-2%,-1%[9.22 µM],-12%
COc1ccc(OC)c(C(=O)COC(=O)c2ccccc2O)c1,25µM*,?,-1%,0%,0%[57.5 µM],-2%
CCOC(=O)c1c(C)c(C(=O)NC2CCCCCC2)c(C)n1C,21%,10%[11.4 µM],-9%,0%,0%,19%
O=C(COc1ccc(Cl)cc1)N1CCN(c2ncccn2)CC1,20%,-3%,2%,-3%,1%,0%
COc1cc(-c2noc(-c3cccs3)n2)cc(OC)c1OC,15%,19%,-2%,3%,-2%,14%
Cc1occc1C(=O)N1CCN(C(c2ccccc2)c2ccccc2)CC1,19%,32µM*,-26%,0%,1%,3%
Cn1c(=O)c(-c2cccc(F)c2)nc2cncnc21,?,?,-24%,3%[9.22 µM],1%,4%
Cc1cc(=O)[nH]c(SCC(=O)c2ccc(C)c(C)c2)n1,9%,.,.,.,.,.
O=C1c2ccccc2N2C(=O)c3ccccc3C2N1Cc1ccco1 (stereo not given),25µM*,?,?,-2%,-3%,16%
O=C(O)c1cnn2c(C(F)(F)F)cc(-c3ccco3)nc12,.,.,.,3%[20.6 µM],.,.
OC(CN1CCN(c2ccccn2)CC1)Cn1c2ccccc2c2ccccc21 (stereo not given),11%,9%,?,1%,.,0%
Cn1c(SCc2c(Cl)cccc2Cl)nnc1-c1cccs1,13µM*,?,-8%,0%,3%[0.369 µM],.
CCNc1ncc2ncc(=O)n(C3CC3)c2n1,11%,1%,-12%,-5%[9.22 µM],-2%,7%
CCCCOn1c(C)c(C(=O)OCC)c2c3nonc3ccc21,13µM*,?,22%,4%,1%,-4%
